Sampled rows, rich in hits. Any-hit rate of the full collection: about 6%.
DRD3 agonist = activates the human D3 dopamine receptor; P35462; D3R DiscoveRx beta-arrestin cells, luminescence, 90 min; max activation, %; hit rate 0.58% among 410,000; AID 652048; in the data active = max activation above about 30%; note: 0% is about no effect
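Agonist-mode cell screen: cells plated at 1500/well and incubated overnight at 37 °C, then exposed to library compounds for 90 min at 37 °C. Detection reagent was added for 30–60 min at room temperature, and luminescence was read.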
D1 antag = antagonists of human D1 dopamine receptor. activity change, negative = inhibition, % at 10 µM. hit rate 3.2% among 360,000. HEK293 TREx D1 cells, calcium flux, dopamine EC80; active compounds read low. P21728; in the data active = activity change below about -30%; note: % is set by controls: 0 for no effect and ±100 for the full control effect
Target sequence (P21728 whole entry, looked up): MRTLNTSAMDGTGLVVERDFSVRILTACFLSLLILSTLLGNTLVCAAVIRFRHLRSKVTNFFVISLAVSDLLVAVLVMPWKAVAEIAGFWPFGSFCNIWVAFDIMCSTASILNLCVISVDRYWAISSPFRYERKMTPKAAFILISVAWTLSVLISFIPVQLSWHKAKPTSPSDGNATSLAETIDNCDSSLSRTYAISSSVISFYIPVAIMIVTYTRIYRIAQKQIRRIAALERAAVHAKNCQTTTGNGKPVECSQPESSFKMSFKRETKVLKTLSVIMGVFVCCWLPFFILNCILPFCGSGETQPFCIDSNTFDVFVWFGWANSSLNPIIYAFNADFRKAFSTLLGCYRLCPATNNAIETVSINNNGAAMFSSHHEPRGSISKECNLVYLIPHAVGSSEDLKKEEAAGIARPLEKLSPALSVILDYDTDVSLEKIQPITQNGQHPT
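Antagonism measured as reduced calcium response to an EC80 dopamine addition following 180 s compound pre-read; cells were inducible HEK293 Trex D1 plated overnight at 30 C, read kinetically at 1 cycle/sec.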
D3 antag = blocks the human D3 dopamine receptor; P35462; D3R cells, DiscoveRx beta-arrestin luminescence, antagonist mode; active compounds read low; max response, negative = inhibition, %; hit rate 2.5% among 360,000; AID 652054; in the data active = max response below about -50%; inconclusive = no clear call, values can overlap the other calls; note: % is set by controls: 0 for no effect and ±100 for the full control effect
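Cells plated overnight at 1500 cells/well, then exposed to library compounds with dopamine controls for 90 minutes at 37 degrees C. DiscoveRx reagent added for 30–60 minutes at room temperature; luminescence read, quantitative HTS format.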
D1 ag = agonists of human D1 dopamine receptor. hit rate 1% among 360,000. HEK293 T-REx D1 cells, calcium flux, agonist mode. AID 504660. P21728. activation, % at 2 µM; in the data active = activation above about 30%; note: 0% is about no effect
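Inducible HEK293 T-REx D1 cells, force-coupled to calcium signalling, were plated at 4000 cells/well with tetracycline and held overnight at 30 C. After no-wash calcium dye loading, compound-evoked calcium rise over 180 s flagged agonists.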
D1 PAM = potentiators of human D1 dopamine receptor | P21728 | HEK293 TREx D1 cells, calcium flux, dopamine EC20 potentiation | potentiation, % at 10 µM | hit rate 0.036% among 360,000 | AID 504651; in the data active = potentiation above about 30%; note: 0% is about no effect
BCR signal inh = inhibitors of chronic active B-cell receptor signaling; ABC-DLBCL IkBa-CBG/CBR reporter, luminescence ratio, 4 h; Potency, µM (top dose mostly 46.1 µM), without a hit: at the highest dose activity change, negative = inhibition, usual class: inhibitors; hit rate 0.05% among 340,000; AID 493014; active = well fitted inhibition curve with a large enough effect in the signal ratio, with a control signal flat, not every such curve was filed as active; inconclusive = small, poorly fitted or top-dose-only effect, or effect the other way, or a change in a side signal; the % refers to the signal ratio;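 note: potency is the fitted concentration of half-maximal effect; plate controls were basal doxycycline-induced cells for no effect and cells given 10 µM MG132 for full effect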
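TMD8 ABC-DLBCL cells carrying doxycycline-inducible green luciferase fused to IkappaBalpha plus unfused red luciferase were exposed to compounds (up to 46 uM) for 4 hrs at 37C. Activity came from the overlap-corrected green/red luminescence ratio.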
Numbers without * were called inactive.

`Cc1c(C(=O)N2CCC(C)CC2)c(S(=O)(=O)NCc2ccc(Br)cc2)c(C)n1C` gave DRD3 agonist 5, D1 antag -9, D1 ag 4 and D1 PAM -1.
For COc1ccc(CN2C(=O)C(Cc3ccccc3)Nc3ncnc(N4CCCCC4)c32)cc1 (stereo not given) the results were DRD3 agonist -24, D1 antag 24, D3 antag -53*, D1 ag 1, D1 PAM 11 and BCR signal inh 2%.
Screening Fc1ccc(-n2nnc(-c3cccnc3)n2)cc1 returned DRD3 agonist 20, D1 antag 4, D3 antag 13, D1 ag -4, D1 PAM -4 and BCR signal inh inconclusive.
For CC1CCN(CC(=O)NNC(=O)c2cccc(Br)c2)CC1 the results were DRD3 agonist -34, D1 antag -3, D3 antag -50*, D1 ag 0, D1 PAM -1 and BCR signal inh 0%.
Screening O=C(NCCc1ccc(Cl)cc1)c1ccc2c(c1)N(Cc1ccc(Cl)cc1)C(=O)CS2 returned DRD3 agonist 9, D1 antag 14, D1 ag 9 and D1 PAM -1.
For COc1ccccc1CCN1CCCC(CN(C)CC(C)(C)CO)C1 (stereo not given) the results were DRD3 agonist -9, D1 antag 22, D3 antag -27, D1 ag 1, D1 PAM -2 and BCR signal inh -5%.
`Cc1c(NC(=O)c2ccc(N3CCCC3)c([N+](=O)[O-])c2)cccc1-c1nc2ccccc2s1` gave DRD3 agonist -32, D1 antag 6, D3 antag -51*, D1 ag 0, D1 PAM 0 and BCR signal inh 7%.
`c1ccc(-c2ccc3c(c2)c2c4n3CCN=C4CCC2)cc1` gave DRD3 agonist -7, D1 antag 5, D3 antag -10, D1 ag 3, D1 PAM 1 and BCR signal inh -11%.
Screening COCCN(CCOC)S(=O)(=O)c1ccc(C(=O)Nc2nnc(C3CC3)o2)cc1 returned DRD3 agonist -14, D1 antag 11, D3 antag -53*, D1 ag -3, D1 PAM -2 and BCR signal inh 1%.
CC(CC(=O)NC1CCCC1)c1ccccc1 (stereo not given) was read as DRD3 agonist -8, D1 antag 7, D3 antag 9, D1 ag 1, D1 PAM -8 and BCR signal inh 0%.
Screening COc1ccccc1C(=O)Nc1ccc(OCc2cc(=O)n3cccc(C)c3n2)cc1 returned DRD3 agonist 0, D1 antag 6, D1 ag 2 and D1 PAM 3.
Cc1ccccc1OCCNc1cc(N2CCNCC2)ccc1[N+](=O)[O-] was read as D1 antag 7, D1 ag 11, D1 PAM 1 and BCR signal inh 2%.
For CCOC(=O)[C@H]1[C@H]2COc3ccc(OC)cc3[C@@H]2N2C(=O)c3cc(OC)c(OC)cc3NC(=O)[C@@]12C the results were DRD3 agonist -11, D1 antag -17, D3 antag -61*, D1 ag 3, D1 PAM 1 and BCR signal inh -10%.
For O=C(CSc1nc2c([nH]c3ccccc32)c(=O)n1-c1ccc(F)cc1)NCc1ccccc1 the results were DRD3 agonist 2, D1 antag 6, D1 ag 2 and D1 PAM -7.
COc1ccc(C(=O)C(OC(=O)c2ccccc2Cl)c2ccccc2)cc1 (stereo not given) was read as DRD3 agonist -6, D1 antag -33*, D3 antag 0, D1 ag 11, D1 PAM -8 and BCR signal inh inconclusive.
`O=C(Cc1cccs1)Nc1nc(-c2ccc(F)cc2F)cs1` gave DRD3 agonist -28, D1 antag -44*, D3 antag 36, D1 ag 15, D1 PAM 8 and BCR signal inh inconclusive.
`Cn1cnc([N+](=O)[O-])c1Oc1cccc2ccccc12` gave DRD3 agonist -4, D1 antag -3, D3 antag -6, D1 ag 0, D1 PAM 2 and BCR signal inh inconclusive.
Screening Cc1ccc(C(C)C)c(OCCn2c(=O)oc3ccccc32)c1 returned DRD3 agonist -4, D1 antag 3, D3 antag -9, D1 ag 37*, D1 PAM -4 and BCR signal inh 16%.
COc1ccc(N(C)C(=O)c2nc(-c3cccc(F)c3)n3c2CCCCC3)c(OC)c1 was read as DRD3 agonist -17, D1 antag 7, D1 ag 1 and D1 PAM -3.
Screening CC(=O)c1cccc(NC(=O)COc2nsnc2N2CCOCC2)c1 returned DRD3 agonist 4, D1 antag -35*, D3 antag inconclusive, D1 ag 6, D1 PAM -5 and BCR signal inh -15%.
Screening COc1cc(OC)cc(C(=O)Nc2nnc3n2CCS3)c1 returned DRD3 agonist 5, D1 antag 7, D1 ag 0 and D1 PAM -4.
For COc1ccc2sc(-c3ccc(SC)cc3)c(C#CCO)c2c1 the results were DRD3 agonist 62*, D3 antag 112 and BCR signal inh inconclusive.
Screening COc1cc2c(cc1OC)C(COc1ccccc1OC)N(C(C)=O)CC2 (stereo not given) returned DRD3 agonist 1, D1 antag -49*, D3 antag 13, D1 ag 3, D1 PAM -5 and BCR signal inh 1%.
COc1cc(NCCCCC(C)N)c2nccc(C)c2c1 (stereo not given) was read as DRD3 agonist 0 and D3 antag 1.
Cc1c(OC(C)C(=O)NCc2ccncc2)ccc2c3c(c(=O)oc12)CCC3 (stereo not given) was read as DRD3 agonist 6, D1 antag 9, D3 antag 22, D1 ag 4, D1 PAM 0 and BCR signal inh -19%.
`O=C(Nc1nnc(SCc2ccccc2F)s1)c1ccco1` gave DRD3 agonist 10, D1 antag -82*, D3 antag 17, D1 ag 3, D1 PAM -7 and BCR signal inh inconclusive.
COc1ccc(/C=C2\Oc3cc(OC(=O)N4CCOCC4)ccc3C2=O)c(OC)c1 was read as DRD3 agonist 11, D1 antag -23, D3 antag -14, D1 ag 37*, D1 PAM -8 and BCR signal inh 3%.
Screening O=c1[nH]c2ccccc2n1CCCN1CCCCC1 returned DRD3 agonist -16, D1 antag -15, D3 antag -61*, D1 ag 0, D1 PAM 0 and BCR signal inh inconclusive.
`Cc1c(C(=O)Nc2ccc(C(C)C)cc2)sc2nc[nH]c(=O)c12` gave DRD3 agonist -5, D1 antag -5, D1 ag 0 and D1 PAM -2.
Cc1nn2c(N3CCN(CCO)CC3)c3c(nc2c1-c1ccccc1)CCCC3 was read as DRD3 agonist -20, D1 antag -66*, D3 antag -20, D1 ag 9, D1 PAM -2 and BCR signal inh -4%.

Screening results (PubChem BioAssay)
